HEK cytotox = cytotoxic compounds in HEK 293 cells; 94,000 compounds, 6.6% hits; Potency, µM (series often up to 115 µM), actives largely listed as inhibitors; AID 1345083; HEK 293 viability, ATP luminescence (CellTiter-Glo), 48-72 h; further: nearly all actives have a fitted effect of over 60% in size
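HEK 293 seeded at 250 cells/well receive compound via pintool. After 48 or 72 hr at 37 degree Celsius, 5% CO2 and 95% humidity, CellTiter-Glo is dispensed and luminescence read following 10 min at room temperature.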
3T3 cytotox = cytotoxic compounds in NIH 3T3 cells; NIH 3T3 viability, CellTiter-Glo ATP luminescence, 48-72 h; Potency, µM (highest dose often 96.7 µM), usual class: inhibitors; 94,000 compounds, 4.3% hits; further: nearly all actives have a fitted effect of over 55% in size
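Cells were seeded at 400 per well, treated with pin-transferred compound, and kept 48 or 72 hr at 37 °C before CellTiter-Glo addition and luminescence imaging of cellular ATP.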
NPR1 antag = blocks ANP-stimulated signaling of human Npr1 receptor | P16066 | HEK293 hNpr1 GloSensor cGMP, ANP-stimulated luminescence | Potency, µM (doses to about 46.3 µM), hits mostly inhibitors | 76,000 compounds, 1.6% hits; calls by dose curve; further: nearly all actives have a fitted effect of over 60% in size
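Compound pre-incubated 30 min at room temperature on GloSensor-loaded HEK293 cells stably carrying hNpr1 and the pGS-40F cGMP biosensor. Stimulation uses hNppA at 0.1 nM final; luminescence is taken at baseline and 20 min post-agonist.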
Luciferase inh = blocks purified firefly luciferase enzyme activity | 76,000 compounds, 2.5% hits | purified P. pyralis luciferase, luminescence, biochemical | Potency, µM (top dose mostly 115 µM), actives largely listed as inhibitors; further: nearly all actives have a fitted effect of over 65% in size
Target sequence (P08659 whole entry, looked up): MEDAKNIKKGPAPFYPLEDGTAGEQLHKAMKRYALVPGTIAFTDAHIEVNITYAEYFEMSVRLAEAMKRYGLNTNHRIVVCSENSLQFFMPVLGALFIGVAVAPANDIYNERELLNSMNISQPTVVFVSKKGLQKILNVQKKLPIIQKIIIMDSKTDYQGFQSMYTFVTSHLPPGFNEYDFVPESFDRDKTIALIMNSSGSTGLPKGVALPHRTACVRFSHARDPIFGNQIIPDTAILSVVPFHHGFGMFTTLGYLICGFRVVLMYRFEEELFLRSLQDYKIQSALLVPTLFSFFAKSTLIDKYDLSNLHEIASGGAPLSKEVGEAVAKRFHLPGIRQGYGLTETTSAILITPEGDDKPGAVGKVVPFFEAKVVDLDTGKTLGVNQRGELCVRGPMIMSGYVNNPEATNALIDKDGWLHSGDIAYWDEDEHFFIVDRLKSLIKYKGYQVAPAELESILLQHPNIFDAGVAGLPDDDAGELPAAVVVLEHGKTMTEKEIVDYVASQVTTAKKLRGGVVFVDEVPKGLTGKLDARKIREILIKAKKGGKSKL
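Biochemical qHTS: compound (6-point titration) added to 10uM D-luciferin plus 10uM ATP in Tris acetate pH 7.5 buffer with Mg, Tween-20 and BSA, then purified enzyme at 10nM; light output imaged.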
GPT2 inh = GPT2 alanine aminotransferase inhibition. Q8TD30. Potency, µM (titrated, usually from 57.7 µM), most hits filed as inhibitors. 100,000 compounds, 0.25% hits. Recombinant GPT2, coupled pyruvate oxidase/HRP Amplex Red fluorescence. AID 1671188; further: nearly all actives have a fitted effect of over 60% in size
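Inhibition is scored from Amplex Red fluorescence generated when pyruvate oxidase and HRP act on pyruvate released by GPT2. Reactions contain 10ng/uL enzyme, 250uM a-KG and 2mM L-alanine and run 30 min at room temperature.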
Hits are given with their value; - = inactive; ? = inconclusive; . = not tested or not shown; ! = not confirmed by another sample; [ ] = dose if it differs, or a comment. This is a sample that favours compounds with a hit; in the whole collection about 10% have one here. Unless noted, the call rests on the fitted dose curve; in most records, active means well fitted curve in the direction sought with a large enough effect; inconclusive means small, poorly fitted or top-dose-only effect, or another doubt; inactive means no such curve, though single readings can be large; an effect the other way counts as inactive or inconclusive.

SMILES | HEK cytotox | 3T3 cytotox | NPR1 antag | Luciferase inh | GPT2 inh
O=C(NCCCc1ccccc1)c1n[nH]c2c1CN(C(=O)c1ccc3c(c1)OCO3)CC2 | ? | 35µM | . | . | ?
COCc1cc(=O)n(CC(=O)Nc2cc(Cl)ccc2C)c(N2CCOCC2)n1 | - | - | - | - | -
Cc1ccc(NC(=O)N2CCc3c(c4ccccc4n3CC3CC3)C2)cc1 | ? | 25.1µM | - | 14.1µM | -
O=C([C@H]1CCCN1C(=O)c1ccc(F)cc1)N1CCCC(c2nc3ccncc3[nH]2)C1 (some centres not stated) | - | - | . | . | -
CC1(C)[C@H](Cc2cc(CC3CCCCC3)on2)C[C@@H]1NC(=O)c1ccccc1 | 32µM | 56µM | ? | - | -
COc1ncccc1-c1nc2cc(C(=O)Nc3ccc(C)cc3)ccc2o1 | ? | ? | . | . | -
Cc1nn(-c2ccccc2)c2c1C(C)N(C1CCN(C(=O)c3ccc(F)cc3)CC1)C2=O (configuration not stated) | ? | 35.5µM! | . | . | .
Cc1nnc(-c2cc(-c3ccc(CO)cc3)ccn2)n1Cc1ccncc1 | - | ? | - | - | -
COc1cccc(-c2noc(Nc3cc(OC)c(OC)c(OC)c3)n2)c1 | 44.7µM | ? | - | ? | ?
O=C(C1CC1)N1CCN(Cc2ccccc2-c2ccccc2F)CC1 | ? | ? | . | . | -
O=C(Nc1cccc2ccccc12)O[C@@H]1CO[C@H]2[C@@H]1OC[C@@H]2NCC1CCCCC1 | 45µM | ? | - | - | -
Cc1noc(C)c1[S+](=O)([O-])N1CCC(C(=O)N2CCC3(CC2)CC(=O)Nc2ccccc2O3)CC1 | ? | ? | . | . | -
Cc1cc(-c2cnc3[nH]cc(CC(=O)NCc4cccnc4)c3c2)ccn1 | ? | ? | - | - | -
O=C1CC2(CCN(C(=O)c3ccc(C(F)(F)F)cc3)CC2)Oc2cc(Cl)ccc21 | 35µM | 25µM | - | - | -
COc1ccccc1-c1ccc2ncc(Nc3ccc(CN4CCN(C)CC4)cc3)n2n1 | 50µM | 25µM | - | - | ?
COc1cc(F)ccc1-c1nccc2c(=O)cc(-c3cnn(C)c3)oc12 | ? | ? | - | - | -
COC1CCC12CCN(C(=O)CCCc1ccccc1)CC2 (configuration not stated) | - | - | . | . | -
COc1ccc(Nc2cc(-c3ccccc3OC)nc3c(C)noc23)cc1OC | ? | 20µM | - | - | -
Cc1ccccc1CN1Cc2nc(N3CCCC3)ccc2OCC1=O | ? | ? | - | - | -
Cc1noc2c(NCCCn3ccnc3)cc(-c3ccccn3)nc12 | - | 25.1µM | - | - | -
CCC1Oc2ccc(NC(=O)c3ccc(OC)c(OC)c3)cc2CN(Cc2ccc(Cl)cc2)C1=O (configuration not stated) | ? | - | - | - | -
O=c1cc(N2CCOCC2)oc2c(-c3cncnc3)nccc12 | - | ? | - | - | -
O=C(CCn1ccn2nc3c(c2c1=O)CCCC3)NC1CCCCCC1 | - | - | - | - | -
COC(=O)[C@@H]1Cc2c([nH]c3ccccc23)[C@H]2C[C@@H](NCCN(C)C)C[C@@H](c3ccc(F)cc3)N21 | 20µM | 14µM | - | - | -
CCOC(=O)[C@@H]1[C@@H](O)C(=O)N(Cc2ccccc2)C12CCN(C(=O)N(C)C)CC2 | - | ? | . | . | .
SMILES | HEK cytotox | 3T3 cytotox | NPR1 antag | Luciferase inh | GPT2 inh
O=C(NCCN1CCOCC1)C1CCCCc2nnc(-c3ccccc3)n21 (configuration not stated) | - | - | . | . | ?
Cc1c(F)cccc1NC(=O)Nc1cccc(-c2ccc(N3CCOCC3)nn2)c1 | - | - | ? | 0.63µM | -
Cc1ccc(C)c(-c2cc3c(=O)n(CCNC(=O)c4ccccc4)ccn3n2)c1 | ? | ? | - | - | -
O=C(c1ccsc1)N1CCC(N2C(=O)C3(CCCCC3)C2c2ccncc2)CC1 (configuration not stated) | - | - | . | . | -
O=C(c1cc(-c2ccsc2)c2nncn2n1)N1CCOCC1 | - | ? | . | . | -
COCCOCc1nc(C2CCN(C(=O)CCc3ccccc3)C2)no1 (configuration not stated) | - | - | . | . | -
CC1(COCC2CC2)COc2ccc(C(=O)Nc3ccccc3)cc2N1 (configuration not stated) | ? | ? | - | 22.4µM | -
O=C(NC1CC1)c1ccc2oc(-c3ccnc(Cl)c3)nc2c1 | ? | ? | . | . | -
Cc1ccccc1-c1cc(C(=O)NCCc2cnc[nH]2)c2c(c1)N(C)CCO2 | ? | 100µM | - | - | -
Cc1ccccc1OCC(=O)N1CCc2c(nc3cc(-c4ccccc4Cl)[nH]n3c2=O)C1 | ? | ? | - | - | -
Cc1ccc(CN2Cc3[nH]cnc3C[C@H]2C(=O)N2CCC(Cc3ccccc3)CC2)cc1 | ? | 71µM | - | - | -
CCN1c2cc(C(=O)Nc3cccc(OC)c3)ccc2C(=O)N2CCCCCC21 (configuration not stated) | 31.6µM | ? | - | - | -
Cc1ccc(Nc2ccnc(N3CCC(NC(=O)c4ccc(Cl)nc4)CC3)n2)cc1 | 39.8µM | 39.8µM | . | . | -
Cc1cc(C(=O)NC2CCN(c3ccnc4ccnn34)CC2)ccc1Cl | ? | ? | . | . | -
O=C(NCc1ccccc1)c1cc(-c2ccc(Cl)cc2Cl)c2nncn2n1 | ? | ? | . | . | -
COc1cc(Nc2nc(-c3ccccc3F)no2)cc(OC)c1OC | 31.6µM | ? | - | ? | -
Cn1nc(C2CCCC2)cc1NC(=O)c1cccc(Br)c1 | ? | ? | . | . | -
N#Cc1ccc(C(=O)NC2CCN(c3cc(-c4ccc(Cl)cc4)[nH]n3)C2)cc1 (configuration not stated) | 45µM | ? | ? | - | ?
CC(C)(C)C(=O)N1CCCC(C(=O)N2CCC(N3CCOC3=O)CC2)C1 (configuration not stated) | - | - | . | . | -
Cc1cccc(N2CCN(C(=O)c3ccc4c(c3)N(C)C3CCCCCN3C4=O)CC2)c1 (configuration not stated) | 40µM | ? | - | - | -
CC(C)(C)c1nnc2ccc(C(=O)NCc3ccccc3)cn12 | - | ? | . | . | -
CCn1nccc1C(=O)N1CC(Oc2ccc(-c3noc(-c4cccnc4)n3)cc2)C1 | ? | ? | . | . | -
O=C(Nc1nc2c(s1)CCC2)C1CC(=O)N(c2n[nH]c3cc(Br)ccc23)C1 (configuration not stated) | ? | 18µM | - | - | -
CN(Cc1cnccn1)C(=O)CC(c1ccccc1)c1ccccc1Cl (configuration not stated) | ? | - | - | - | -
CC1(C)[C@H](Cc2cc(COc3ccccc3)on2)C[C@@H]1NC(=O)C1CCC1 | 35.5µM | ? | ? | - | -
SMILES | HEK cytotox | 3T3 cytotox | NPR1 antag | Luciferase inh | GPT2 inh
Cc1ccc(NC(=O)c2cc(-c3ccc[nH]3)n[nH]2)cc1C | - | - | - | 7.94µM | -
Oc1ccc(-c2nc(C3CC3)nc3c2CN(Cc2cccc4ccccc24)CC3)cc1 | ? | ? | . | . | -
c1ccc(Nc2cc3c(cn2)CN(Cc2ccc4[nH]ccc4c2)CCN3)cc1 | 40µM | 28µM | - | ? | -
COc1ccc(CN2CCCC3(C2)C(=NC2CCCCC2)NC(=O)N3c2cc(F)cc(F)c2)cc1 (configuration not stated) | 44.7µM | ? | . | . | -
CCN1C(=O)C2CC3(CCN(Cc4ccc5cc[nH]c5c4)CC3)CN2C1=O (configuration not stated) | ? | - | - | - | -
C[C@@H](N)C(=O)N1CCC(C(=O)Nc2cccc(-c3cccc(Cl)c3)c2)CC1 | 40µM | 28µM | - | - | -

Screening data deposited in PubChem by National Center for Advancing Translational Sciences (NCATS).
